According to ChEMBL document CHEMBL3988442, “University of Dundee, Small-Polar-MMV Screening Library” (2021):
About 13,000 (27%) of roughly 48,000 compounds showed an effect of 50% or more. This is one part of the list.

Tested on: Wolbachia pipientis
Test: Anti-Wolbachia Cell-Based Screen
Format: functional
Set-up: scale not given: in the data most compounds retested in dose-response had high values
Conditions: 5 µM

| SMILES | Percent Effect |
| --- | --- |
| COCCNC(=O)c1cc2c(s1)CCN2S(C)(=O)=O | 90.75% |
| CCC1COCCN1C(=O)CNC(=O)c1ccoc1C (stereo unspecified) | -13.26% |
| Cc1csc(C(=O)N2CC[C@H](Oc3cccnc3C)[C@@H](O)CC2)c1 | 110.7% |
| Cn1cccc1CN1CCC2(CC1)CCN(C(=O)c1cnccn1)CC2.O=C(O)C(F)(F)F | 3.989% |
| CC(C)CC(NC(=O)c1cnn(C)c1)C(=O)Nc1cc[nH]n1 (stereo unspecified) | -3.159% |
| COc1ccc(S(=O)(=O)C(C)C(=O)NCCOc2cccc(C)c2)cc1 (stereo unspecified) | 1.494% |
| COc1ccnc(NC2CCN(CC(=O)N3CCCC3)CC2)n1 | -3.698% |
| O=C(NCc1ccccn1)[C@@H]1COC[C@H]2CN(c3ncccn3)C[C@H]21.O=C(O)C(F)(F)F.O=C(O)C(F)(F)F | -2.042% |
| CC(C)n1c(C(=O)N2CCCC2)nc2c1CCN(C)C2.O=C(O)C(F)(F)F | -17.76% |
| Cc1cc(N2CCN(C(=O)c3cc(Cl)c[nH]3)CC2)nc(C)n1 | -11.81% |
| CN(C)C(=O)CNC(=O)c1ccc2c(-c3nccs3)noc2c1 | -0.7255% |
| O=C(NC1CC1)C1CCN(c2nc3nc[nH]c(=O)c3s2)CC1 | 99.33% |
| COc1cc(NC(=O)NC(C2CC2)C2CC2)ccc1N1CCOC1=O | -4.711% |
| CC(C)c1cc(C(=O)N2CCN(c3ccncc3)CC2)n(C)n1 | 12.18% |
| Cc1csc2ncc(-c3ccnc(N4CCN(C)CC4)n3)c(=O)n12 | 4.781% |
| CCN(CC)C(=O)CN(C)C1CCc2ccccc21 (stereo unspecified) | -5.842% |
| c1cc(CNCC2CNc3ccnn3C2)cc(N2CCOCC2)n1 (stereo unspecified) | 104.3% |
| Cc1cc2c(=O)n3c(nc2s1)CCN(Cc1cnn(C)c1C)CC3.Cl | -7.845% |
| O=C(C1CCCN(c2nc3ccccc3cc2CO)C1)N1CCCC1 (stereo unspecified) | 10.01% |
| Fc1ccc(CNc2ccccc2Cn2cncn2)cc1 | -15.58% |
| Cc1cc(C)c(S(=O)(=O)Nc2c(C)nc(N3CCCC3)nc2C)cc1C | 12.58% |
| CCn1c(C2CCCN(Cc3ccc(F)cc3Cl)C2)nn(C)c1=O (stereo unspecified) | -0.1084% |
| CC(C)(C)C(=O)N1C[C@H](c2ccsc2)[C@H]2CN(C3CCCCC3)CC[C@H]21.Cl | 142.3% |
| COC(=O)C(C)Sc1nnnn1C1CCOCC1 (stereo unspecified) | -41.77% |
| O=C(c1ccc(SC(F)F)cc1)N1CCOCC1c1ncon1 (stereo unspecified) | 2.35% |
| CC(C)NS(=O)(=O)c1cc(C(=O)O)cc(-c2ccc3c(c2)OCCO3)c1 | -21.29% |

| SMILES | Percent Effect |
| --- | --- |
| COCc1noc(-c2ccc(N(C)Cc3ncccc3C)nc2)n1 | 79.04% |
| O=C(c1ccc(Cl)o1)N1CCCC(c2cc(C(F)(F)F)[nH]n2)C1 (stereo unspecified) | -0.4503% |
| Cc1ccccc1CSc1nc(N)cc(N2CCOC(C(N)=O)C2)n1 (stereo unspecified) | 17.62% |
| CC(NS(=O)(=O)CCCC#N)c1cccc(-n2cccn2)c1 (stereo unspecified) | -70.87% |
| CCn1cnnc1CNC(=O)NCC(C(C)C)N1CCC(C)CC1 (stereo unspecified) | -9.877% |
| O=C([C@H]1C[C@H]2OCC[C@H]2N(C(=O)c2ccnnc2)C1)N1CCCCO1 | -6.312% |
| COc1ccc(C)cc1CN1CCC(c2cc3ncccc3cn2)CC1.Cl | 107% |
| Cc1ccc(NC(=O)NC(C)c2nc[nH]n2)cc1Cl (stereo unspecified) | -5.292% |
| CN1CCOC(CN(C(=O)CCc2cnn(C)c2)c2nccs2)C1 (stereo unspecified) | 107% |
| CCc1c(C)nc(N)nc1NCCSCc1[nH]cnc1C | -21.58% |
| CC(C)N1Cc2cccc(NCC(=O)N(C)C3CCCCC3)c2C1 | -12.78% |
| COC(=O)CC1CCN(C(=O)c2ccccc2-n2nnnc2C)CC1 | 87.7% |
| CC(C)N(Cc1c[nH]nc1-c1ccc2c(c1)OCO2)Cc1nccn1C | -1.902% |
| O=C(Cc1ccccc1)C1CCCN(Cc2cncn2C2CCCC2)C1 (stereo unspecified) | -39.33% |
| CCc1ccc(CN2C[C@@H]3OCCN(c4ccnc(N(C)C)n4)[C@@H]3C2)o1.O=C(O)C(F)(F)F | 11.89% |
| CC(=O)NC1CCCN(c2nc3ccccc3cc2CO)C1 (stereo unspecified) | 8.297% |
| Cc1cccc(COC[C@H]2CC[C@H]3[C@H](CCN3Cc3ccco3)O2)n1 | 105.2% |
| COCCCNC(=O)c1c[nH]c2ccc(OC)cc12 | -17.1% |
| COc1ccnc(N2CCN(C(=O)NCc3ccc(C)s3)CC2)n1 | -6.706% |
| CCNC(=O)[C@@H]1C[C@@H](N)CN1Cc1ccc2cccc(Cl)c2n1 | -2.31% |
| CN(C)C(=O)c1nc2c(s1)CCCN2Cc1ccccc1 | -4.503% |
| CC(=O)N1CCCc2sc(C(=O)Nc3ccc(C)nc3)nc21 | -6.006% |
| Cn1cc(CN2CCCC(Cn3cc(CCCO)nn3)C2)cn1 (stereo unspecified) | -7.109% |
| CCOCC(=O)NC(C)c1cc(C)ccc1C (stereo unspecified) | 4.424% |
| Cc1ccc(N2CCOC(C)(C(=O)N(C)C)C2)nn1 (stereo unspecified) | 160% |
| CCOCCCNCc1cc(O)c2cc(C)ccc2n1 | -26.14% |

| SMILES | Percent Effect |
| --- | --- |
| CC(=O)N1CCCC1c1cccc(Oc2ccccc2F)n1 (stereo unspecified) | 150.9% |
| O=C(NS(=O)(=O)c1cccc(F)c1)c1ccccc1F | -17.84% |
| CN(C)c1ccc(C(=O)N2CCCCC2CC(N)=O)c(F)c1 (stereo unspecified) | -10.13% |
| CC[C@H]1COCCN1C(=O)c1cnc(N2CCN(C)CC2)nc1C | -29.22% |
| COc1ccc(OC)c(CNC2CCCN(c3cccnn3)C2)c1 (stereo unspecified) | -14.68% |
| CC(C)N(C)S(=O)(=O)N1CCCC1CC(=O)c1cccs1 (stereo unspecified) | 9.795% |
| COc1cc(CNc2cnn(C)c2)cc2c1OCCO2 | -0.1017% |
| O=C(CCNc1ccc(Br)cn1)NCc1ccncc1 | 2.511% |
| O=C(NCCCNc1ccccn1)NCC1CCS(=O)(=O)C1 (stereo unspecified) | 10.33% |
| Cc1ncc(CNCCO)c2cc(C(=O)c3ccc(Br)cc3)oc12.Cl | 215.6% |
| Cc1cc(C2CCCN2Cc2cc(=O)n(C)c(=O)n2C)on1 (stereo unspecified) | -9.858% |
| Cc1nccc(N2CC[C@@H]3[C@@H](CCC(=O)N3CCc3ccccc3)C2)n1 | -6.653% |
| COC(=O)CCNC(=O)c1c[nH]cc1-c1ccccc1OC | 1.896% |
| CCN(CC)C1COc2c(cc(Br)c(C)c2Br)C1=O (stereo unspecified) | 114.2% |
| CN(Cc1ccco1)C1COC2(CCN(Cc3nccs3)CC2)C1.O=C(O)C(F)(F)F.O=C(O)C(F)(F)F (stereo unspecified) | 98.22% |
| CC(C)(C)C(=O)N1CCCN(c2ncnc3nc(N)ccc23)CC1 | 6.072% |
| Cc1cc(C)n(CCN2CCN(C(=O)c3ccccc3Br)CC2)n1 | 0.6022% |
| CCc1nnc2n1CCN(CC(=O)Nc1sccc1C#N)C2 | 8.043% |
| Cc1ccnc(C2CCN(C(=O)c3cnn(C)c3)C2)n1 (stereo unspecified) | 83.36% |
| CCc1ccsc1C(=O)N1CCN(CC(C)O)CC1 (stereo unspecified) | 130.8% |
| COCCN1CCC(C(=O)N(C)Cc2c[nH]c3ccc(C)cc23)C1 (stereo unspecified) | -13.06% |
| Cc1nn(-c2ccccc2)c(C)c1-c1ccnc(N2CCC(O)CC2)n1 | -6.995% |
| Cc1ccccc1C(C(=O)N(C)Cc1cnn(C)c1)N(C)C (stereo unspecified) | -13.96% |
| Cn1ccnc1CNC(=O)CCc1cccc(F)c1 | 127.3% |
| Cc1ccc(CN2Cc3nnn(C)c3C(COCc3ccccn3)C2)s1.O=C(O)C(F)(F)F.O=C(O)C(F)(F)F (stereo unspecified) | 95.33% |
| CCO[C@H]1CO[C@@]2(CCCN(S(=O)(=O)c3ccccc3)C2)C1 | -23.06% |

| SMILES | Percent Effect |
| --- | --- |
| CCn1cnnc1CNC(=O)N1CCN(CCc2ccccc2)CC1 | 119.3% |
| COc1ccc(N(c2ccc(C)cc2)c2ccc(C(=O)O)s2)cc1 | 128.9% |
| Cc1cc(NC(=O)CNCc2csc(-c3ncccn3)n2)ccc1Cl | 12.11% |
| CS(=O)(=O)CCCNC1(c2cccc(F)c2)CC1 | 13.79% |
| C/N=C1\c2cc3cc(OC)ccc3n2CCN1C.Cl | 97.02% |
| CN(C)CCN1CC2(CCC1=O)CCN(C(=O)c1ccn(C)n1)CC2 | 6.742% |
| CC(C)Cc1ncc(CNc2cnccc2CO)s1 | 2.618% |
| COc1ccccc1-c1cc(NC(=O)CCS(=O)(=O)C2CCCC2)[nH]n1 | 7.035% |
| COc1cccc2c1OCC(C(=O)N1CCSCC1)C2 (stereo unspecified) | -0.8492% |
| CCCc1n[nH]c(C2CN(Cc3ncc[nH]3)CCO2)n1 (stereo unspecified) | 0.7755% |
| CCS(=O)(=O)N1CCc2ncnc(OC)c2CC1 | 0.7096% |
| Cc1ccc(NC2CCN(C(=O)c3ccco3)CC2)nn1 | 66.81% |
| CC(=O)c1ccc(C(=O)N2CCC(c3cc(O)nc(C)n3)CC2)s1 | -1.622% |
| CN(C)CCCNC(=O)c1ccc(Cl)cc1Cl | 119% |
| O=C(NC1CC1)N1CC[C@@H](O)[C@@H]1Cc1ccccc1 | 101.4% |
| Cc1cnn(CC(C)NCc2cc(=O)n3cc(C)ccc3n2)c1 (stereo unspecified) | 5.917% |
| O=C(NCCCN1CCCCC1)c1ccc(-n2ccc3ccccc32)s1 | -1.697% |
| CNC(=O)[C@@H]1CC[C@@H]2[C@@H](CCN2Cc2cn(C)c3ccccc23)O1.O=C(O)C(F)(F)F | 12.94% |
| N#Cc1cccc(Oc2ccc(CN3CCCC3)cc2Cl)n1 | 1.122% |
| CN1C[C@H](O)[C@]2(CCN(Cc3ccc(F)c(F)c3)C2)S1(=O)=O | 108.2% |
| CCc1ccc(S(=O)(=O)Nc2cn(C)cc(Br)c2=O)cc1 | -15.07% |
| Cn1ncc(N2CCOCC2)c(Cl)c1=O | 6.365% |
| CC(C)[C@@H]1CN(Cc2cnc(C3CCCCC3)nc2)C[C@H]1N(C)C | -9.184% |
